The panel holds about 83,000 compounds, 20% with a hit somewhere; the sample as a whole holds those more often.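 Note: values are percent growth. 100 is the growth of untreated cells, values between 100 and 0 indicate rising inhibition; between -100 and 0 indicates cell death.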 A number with no mark means an inactive call. Activity calls are given as the source filed them. Rule for the calls: active = growth percent below 10; inactive = the rest.
Legend:
Experiment in all cases: NCI-60 one-dose screen, 48 h (100 = growth as untreated, 0 = no growth, -100 = all killed)
Conditions in all cases: 10 µM
NCI-H23 lung = tested on: NCI-H23 lung
NCI-H226 lung = tested on: NCI-H226 lung
NCI-H322M lung = tested on: NCI-H322M lung
HOP-62 NSCLC = tested on: HOP-62 NSCLC
NCI-H460 lung = tested on: NCI-H460 lung
HOP-92 NSCLC = tested on: HOP-92 NSCLC
NCI-H522 lung = tested on: NCI-H522 lung
A549/ATCC NSCLC = tested on: A549/ATCC NSCLC
786-0 renal = tested on: 786-0 renal
COLO 205 colon = tested on: COLO 205 colon
DU-145 prostate = tested on: DU-145 prostate
K-562 leukemia = tested on: K-562 leukemia
MALME-3M melanoma = tested on: MALME-3M melanoma
MDA-MB-231 breast = tested on: MDA-MB-231 breast
SF-268 CNS = tested on: SF-268 CNS
SF-295 CNS = tested on: SF-295 CNS
SF-539 CNS = tested on: SF-539 CNS
UACC-257 melanoma = tested on: UACC-257 melanoma
M14 melanoma = tested on: M14 melanoma

Structure (SMILES)	growth (NCI-H23 lung)	growth (NCI-H226 lung)	growth (NCI-H322M lung)	growth (HOP-62 NSCLC)	growth (NCI-H460 lung)	growth (HOP-92 NSCLC)	growth (NCI-H522 lung)	growth (A549/ATCC NSCLC)	growth (786-0 renal)	growth (COLO 205 colon)	growth (DU-145 prostate)	growth (K-562 leukemia)	growth (MALME-3M melanoma)	growth (MDA-MB-231 breast)	growth (SF-268 CNS)	growth (SF-295 CNS)	growth (SF-539 CNS)	growth (UACC-257 melanoma)	growth (M14 melanoma)
O=C(CSc1nnc(-c2ccc3nc(-c4ccccc4)[nH]c3c2)o1)Nc1ccc(Cl)cc1	21.4%	31.4%	63.9%	62.9%	48.8%	79.1%	28.7%	57.1%	16.9%	73.2%	73.6%	16.7%	44%	27.4%	59.6%	-14.9% (active)	23.4%	75.3%	39.7%
COc1ccc(-c2ccc(SCC(=O)Nc3ccc(C#N)cc3)nn2)cc1	79.7%	66.9%	88.4%	64.8%	96.4%	86.9%	87.3%	96.3%	86.4%	127%	105%	90%	78.6%	85.4%	99.1%	81.3%	71%	98.9%	93%
CCOC(=O)C1=C(N)N(c2ccccc2)C2=C(C(=O)CC(C)(C)C2)C1c1ccc(Cl)cc1 (centres undefined)	48.9%	70.4%	64.9%	80.7%	13%	69.5%	38.4%	33.9%	67.3%	-17.7% (active)	58.3%	18.3%	15.9%	53%	58%	21.3%	36.2%	28%	28.2%
Nc1cc(-c2cccc(C(=O)NCc3ccc4c(c3)OCO4)c2)ccn1	88%	87.3%	111%	93.6%	111%	89.4%	84.4%	99.2%	96.7%	131%	101%	74.4%	99.3%	102%	91.5%	90.7%	93%	106%	108%
Nc1nc(Nc2ccccc2)nn1Cc1c(Cl)cccc1Cl	34.1%	30.4%	51.8%	60.6%	24.8%	-17.4% (active)	21.1%	43.1%	27.8%	33.2%	48%	12.8%	31.4%	24.1%	50%	46.6%	37.6%	69.7%	35.5%
O=C(NO)c1ccc(Cn2ccc3c(NCc4ccccc4)ncnc32)cc1	-74.3% (active)	23.8%	30.2%	12.7%	11.1%	-19% (active)	-51.5% (active)	28.1%	22.7%	-60.1% (active)	10.3%	12.2%	-5.08% (active)	-18% (active)	19%	-68.2% (active)	-71.1% (active)	-20.8% (active)	-9.73% (active)
COc1ccc(-c2cc(C(=O)N=Nc3c(O)[nH]c4ccc(F)cc34)c3ccccc3n2)cc1	44.4%	68.3%	76.4%	110%	44.2%	87.1%	70.8%	88.3%	63.5%	103%	74.7%	25.2%	25.3%	6.12% (active)	47.9%	104%	39.5%	109%	74.4%
COc1ccc(C(=O)/C=C/c2cc(C(F)(F)F)cc(C(F)(F)F)c2)cc1S(N)(=O)=O	-86.1% (active)	-69.7% (active)	-73.8% (active)	-44.7% (active)	-24% (active)	-37.9% (active)	-67.7% (active)	-11.7% (active)	-69.2% (active)	-66.1% (active)	-41.4% (active)	8.85% (active)	-94.7% (active)	-77.8% (active)	6.18% (active)	-86% (active)	-98.4% (active)	-55.5% (active)	-75.8% (active)
N#Cc1ccc(-c2nn(-c3ccc(C(=O)O)cc3)cc2CNc2ccc(Oc3ccccc3)cc2)cc1	12%	85.1%	88.2%	37.4%	40.2%	38.8%	66.8%	46.5%	30.5%	118%	65.4%	42.7%	93.9%	72.5%	50.1%	49.3%	38.9%	56.1%	34.9%
CC(=O)c1ccc(Nc2nc(SCCC(C)C)nc(-c3ccc(F)cc3)c2C#N)cc1	53.2%	5.36% (active)	41.4%	41.1%	11.4%	3.49% (active)	72.8%	18.8%	2.71% (active)	77.2%	61.1%	63.9%	72.7%	24.8%	52.9%	11.5%	16.3%	106%	84.7%
Cc1cc(C)nc(/N=C(\N)Nc2ccc(S(=O)(=O)Nc3nc(C)cc(C)n3)cc2)n1	104%	102%	106%	104%	116%	117%	98.4%	106%	111%	120%	116%	102%	110%	105%	106%	98%	102%	108%	111%
COC(=O)C[C@](O)(CCCC(C)(C)O)C(=O)O[C@H]1C(OC)=C[C@@]23CCC(=O)N2CCc2cc4c(cc2[C@@H]13)OCO4	101%	79.4%	112%	93.1%	44.3%	116%	78.4%	94.9%	97.9%	118%	103%	96.7%	81.5%	117%	101%	103%	93.3%	109%	102%
Cc1cc(=O)oc2cc(OCCCCOc3ccc(/C=C/C(=O)Nc4ccc(F)c(Cl)c4)cc3)ccc12	87%	95.9%	93.4%	108%	86.7%	115%	94.6%	79.7%	94.9%	115%	89.1%	88%	71%	97.1%	111%	101%	89.3%	97.8%	95.9%
COc1ccc2[nH]cc(/C=N/Nc3cccc(Cl)n3)c2c1	64.2%	48.4%	71.2%	59.3%	47.3%	27%	27.1%	69.8%	25.4%	57.5%	64.4%	19.9%	76.3%	3.25% (active)	32.8%	47.2%	26.8%	84.3%	49.5%
COc1cc(C2CC(c3ccccc3)=Nc3c(N)nc(N)nc3N2)ccc1Oc1nc(Nc2ccc(F)cc2)nc(N(C)C)n1 (centres undefined)	43.9%	40.4%	71.7%	85.7%	10.6%	16.3%	65.6%	66.3%	43.4%	28%	48%	17.9%	32.4%	31%	55%	45.9%	63%	45.4%	46.6%
Cc1cc(=O)oc2cc(OCCCCOc3ccc(/C=C/C(=O)Nc4cccc(Cl)c4)cc3)ccc12	57.2%	35.9%	87.4%	54.9%	54.4%	50.9%	60.3%	55.4%	54.7%	62.3%	46.5%	63.8%	29.8%	88.3%	61.4%	78.6%	72.6%	81.5%	71.9%

Source: PubChem BioAssay (NCI)
